How the values were obtained:
[1] = target: T1, Aurora kinase A (Homo sapiens) (UniProt O14965); conditions: at 1 µM;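 further: values are mean percent inhibition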
T1 sequence (whole entry): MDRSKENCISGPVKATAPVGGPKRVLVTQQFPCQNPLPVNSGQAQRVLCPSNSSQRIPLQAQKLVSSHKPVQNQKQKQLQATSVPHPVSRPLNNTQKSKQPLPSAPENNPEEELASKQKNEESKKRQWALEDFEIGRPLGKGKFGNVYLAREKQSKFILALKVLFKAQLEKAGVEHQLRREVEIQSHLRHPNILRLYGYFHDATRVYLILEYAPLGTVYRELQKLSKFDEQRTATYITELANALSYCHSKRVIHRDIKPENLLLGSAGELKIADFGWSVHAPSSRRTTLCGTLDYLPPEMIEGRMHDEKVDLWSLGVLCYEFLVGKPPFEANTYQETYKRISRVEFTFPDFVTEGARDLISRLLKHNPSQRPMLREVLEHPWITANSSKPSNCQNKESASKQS

[2] = target: Aurora kinase B (Homo sapiens) (UniProt Q96GD4); conditions: at 0.1 µM
[3] = target: Aurora kinase B (Homo sapiens) (UniProt Q96GD4); conditions: at 1 µM
[4] = target: T2, Aurora kinase C (Homo sapiens) (UniProt Q9UQB9); conditions: at 0.1 µM
T2 sequence (whole entry): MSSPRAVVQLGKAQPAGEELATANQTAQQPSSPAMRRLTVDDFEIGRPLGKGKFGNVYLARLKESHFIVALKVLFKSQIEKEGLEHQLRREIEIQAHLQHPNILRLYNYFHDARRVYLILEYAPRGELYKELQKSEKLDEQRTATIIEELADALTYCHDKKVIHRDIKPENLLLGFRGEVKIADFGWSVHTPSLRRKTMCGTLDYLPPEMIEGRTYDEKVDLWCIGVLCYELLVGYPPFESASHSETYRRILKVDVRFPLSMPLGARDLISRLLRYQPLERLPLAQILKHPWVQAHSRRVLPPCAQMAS

[5] = target: T2, Aurora kinase C (Homo sapiens); conditions: at 1 µM
[6] = target: Serine/threonine-protein kinase 10 (Homo sapiens) (UniProt O94804); conditions: at 0.1 µM
[7] = target: Serine/threonine-protein kinase 10 (Homo sapiens) (UniProt O94804); conditions: at 1 µM
[8] = target: T3, Mitogen-activated protein kinase kinase kinase kinase 2 (Homo sapiens) (UniProt Q12851); conditions: at 0.1 µM
T3 sequence (whole entry): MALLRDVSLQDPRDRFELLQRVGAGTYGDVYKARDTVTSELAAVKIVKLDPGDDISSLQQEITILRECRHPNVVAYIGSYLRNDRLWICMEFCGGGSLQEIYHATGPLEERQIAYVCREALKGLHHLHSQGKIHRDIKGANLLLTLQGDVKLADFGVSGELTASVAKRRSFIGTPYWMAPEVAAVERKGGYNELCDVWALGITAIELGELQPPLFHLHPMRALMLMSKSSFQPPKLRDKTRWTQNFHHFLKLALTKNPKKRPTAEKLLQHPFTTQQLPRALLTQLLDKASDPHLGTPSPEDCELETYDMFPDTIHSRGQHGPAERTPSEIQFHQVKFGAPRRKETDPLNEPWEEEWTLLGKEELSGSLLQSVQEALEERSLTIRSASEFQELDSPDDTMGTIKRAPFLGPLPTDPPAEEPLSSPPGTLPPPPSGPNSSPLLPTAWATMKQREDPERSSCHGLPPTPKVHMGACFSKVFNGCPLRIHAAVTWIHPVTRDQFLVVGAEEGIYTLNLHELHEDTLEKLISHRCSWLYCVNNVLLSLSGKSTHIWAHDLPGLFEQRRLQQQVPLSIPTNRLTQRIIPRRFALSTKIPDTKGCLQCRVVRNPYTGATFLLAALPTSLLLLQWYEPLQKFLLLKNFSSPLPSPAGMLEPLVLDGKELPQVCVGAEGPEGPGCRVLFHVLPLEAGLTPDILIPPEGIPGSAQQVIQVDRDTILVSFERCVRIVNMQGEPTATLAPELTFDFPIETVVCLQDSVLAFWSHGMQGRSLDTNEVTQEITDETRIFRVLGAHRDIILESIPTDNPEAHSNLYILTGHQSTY

[9] = target: T3, Mitogen-activated protein kinase kinase kinase kinase 2 (Homo sapiens); conditions: at 1 µM
[10] = target: Mitogen-activated protein kinase kinase kinase kinase 4 (Homo sapiens) (UniProt O95819); conditions: at 0.1 µM
[11] = target: Mitogen-activated protein kinase kinase kinase kinase 4 (Homo sapiens) (UniProt O95819); conditions: at 1 µM
[12] = target: Dual specificity mitogen-activated protein kinase kinase 1 (Homo sapiens) (UniProt Q02750); conditions: at 0.1 µM
[13] = target: Dual specificity mitogen-activated protein kinase kinase 1 (Homo sapiens) (UniProt Q02750); conditions: at 1 µM
[14] = target: Misshapen-like kinase 1 (Homo sapiens) (UniProt Q8N4C8); conditions: at 0.1 µM
[15] = target: Misshapen-like kinase 1 (Homo sapiens) (UniProt Q8N4C8); conditions: at 1 µM
[16] = target: T4, Serine/threonine-protein kinase 4 (Homo sapiens) (UniProt Q13043); conditions: at 0.1 µM
T4 sequence (whole entry): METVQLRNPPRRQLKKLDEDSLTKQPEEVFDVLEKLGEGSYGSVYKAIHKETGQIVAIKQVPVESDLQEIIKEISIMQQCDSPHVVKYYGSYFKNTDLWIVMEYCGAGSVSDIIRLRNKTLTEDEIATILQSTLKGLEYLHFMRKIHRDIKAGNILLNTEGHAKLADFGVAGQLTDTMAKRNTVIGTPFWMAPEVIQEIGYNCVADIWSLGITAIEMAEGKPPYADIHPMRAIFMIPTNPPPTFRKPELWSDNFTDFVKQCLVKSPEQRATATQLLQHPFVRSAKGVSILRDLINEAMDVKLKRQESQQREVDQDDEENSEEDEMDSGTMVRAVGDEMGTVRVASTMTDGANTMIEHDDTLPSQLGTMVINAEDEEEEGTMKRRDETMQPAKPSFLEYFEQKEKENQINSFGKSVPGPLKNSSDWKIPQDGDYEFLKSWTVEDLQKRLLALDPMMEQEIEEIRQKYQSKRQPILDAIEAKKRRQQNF

[17] = target: T4, Serine/threonine-protein kinase 4 (Homo sapiens); conditions: at 1 µM
[18] = target: T5, Serine/threonine-protein kinase 3 (Homo sapiens) (UniProt Q13188); conditions: at 0.1 µM
T5 sequence (whole entry): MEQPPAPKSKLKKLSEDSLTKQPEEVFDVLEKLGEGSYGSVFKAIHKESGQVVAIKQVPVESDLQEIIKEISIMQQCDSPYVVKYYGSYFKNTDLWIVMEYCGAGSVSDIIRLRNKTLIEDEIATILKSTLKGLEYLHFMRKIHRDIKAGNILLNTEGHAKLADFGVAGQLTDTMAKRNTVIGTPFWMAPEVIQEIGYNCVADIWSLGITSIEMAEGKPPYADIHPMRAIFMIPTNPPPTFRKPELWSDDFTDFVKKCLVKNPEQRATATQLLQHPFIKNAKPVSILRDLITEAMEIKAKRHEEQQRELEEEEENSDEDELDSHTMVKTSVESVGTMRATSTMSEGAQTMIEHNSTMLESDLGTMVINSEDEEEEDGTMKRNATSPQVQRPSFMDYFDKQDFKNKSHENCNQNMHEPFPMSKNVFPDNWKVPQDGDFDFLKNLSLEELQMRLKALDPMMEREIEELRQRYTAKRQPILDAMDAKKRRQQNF

[19] = target: T5, Serine/threonine-protein kinase 3 (Homo sapiens); conditions: at 1 µM
[20] = target: Serine/threonine-protein kinase 26 (Homo sapiens) (UniProt Q9P289); conditions: at 0.1 µM
Sequence of Serine/threonine-protein kinase 26 (Homo sapiens) (Q9P289 2-416 limits assumed): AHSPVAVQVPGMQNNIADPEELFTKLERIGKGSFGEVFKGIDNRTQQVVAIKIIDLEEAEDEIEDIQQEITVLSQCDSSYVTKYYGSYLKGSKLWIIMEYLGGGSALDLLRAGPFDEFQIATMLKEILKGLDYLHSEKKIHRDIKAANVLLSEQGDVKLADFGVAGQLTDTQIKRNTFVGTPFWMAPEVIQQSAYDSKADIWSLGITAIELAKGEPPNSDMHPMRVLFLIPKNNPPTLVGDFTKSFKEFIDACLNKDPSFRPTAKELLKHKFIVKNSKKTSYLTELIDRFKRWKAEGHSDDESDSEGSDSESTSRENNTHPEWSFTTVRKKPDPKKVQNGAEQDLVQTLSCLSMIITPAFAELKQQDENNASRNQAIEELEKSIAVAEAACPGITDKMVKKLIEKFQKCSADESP

Sequence of Dual specificity mitogen-activated protein kinase kinase 1 (Homo sapiens) (Q02750 whole entry): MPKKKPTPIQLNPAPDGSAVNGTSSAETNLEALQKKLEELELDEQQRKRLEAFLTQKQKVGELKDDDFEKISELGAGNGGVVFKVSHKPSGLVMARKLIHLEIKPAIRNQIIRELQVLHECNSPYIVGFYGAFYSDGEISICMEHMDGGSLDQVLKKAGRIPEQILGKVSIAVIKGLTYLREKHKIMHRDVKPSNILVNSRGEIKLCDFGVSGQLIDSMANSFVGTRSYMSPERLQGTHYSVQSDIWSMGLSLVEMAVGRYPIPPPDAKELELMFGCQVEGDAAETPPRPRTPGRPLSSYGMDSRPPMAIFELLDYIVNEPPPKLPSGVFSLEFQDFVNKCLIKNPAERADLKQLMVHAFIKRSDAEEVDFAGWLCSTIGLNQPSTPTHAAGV
Sequence of Mitogen-activated protein kinase kinase kinase kinase 4 (Homo sapiens) (O95819 2-1239 limits assumed): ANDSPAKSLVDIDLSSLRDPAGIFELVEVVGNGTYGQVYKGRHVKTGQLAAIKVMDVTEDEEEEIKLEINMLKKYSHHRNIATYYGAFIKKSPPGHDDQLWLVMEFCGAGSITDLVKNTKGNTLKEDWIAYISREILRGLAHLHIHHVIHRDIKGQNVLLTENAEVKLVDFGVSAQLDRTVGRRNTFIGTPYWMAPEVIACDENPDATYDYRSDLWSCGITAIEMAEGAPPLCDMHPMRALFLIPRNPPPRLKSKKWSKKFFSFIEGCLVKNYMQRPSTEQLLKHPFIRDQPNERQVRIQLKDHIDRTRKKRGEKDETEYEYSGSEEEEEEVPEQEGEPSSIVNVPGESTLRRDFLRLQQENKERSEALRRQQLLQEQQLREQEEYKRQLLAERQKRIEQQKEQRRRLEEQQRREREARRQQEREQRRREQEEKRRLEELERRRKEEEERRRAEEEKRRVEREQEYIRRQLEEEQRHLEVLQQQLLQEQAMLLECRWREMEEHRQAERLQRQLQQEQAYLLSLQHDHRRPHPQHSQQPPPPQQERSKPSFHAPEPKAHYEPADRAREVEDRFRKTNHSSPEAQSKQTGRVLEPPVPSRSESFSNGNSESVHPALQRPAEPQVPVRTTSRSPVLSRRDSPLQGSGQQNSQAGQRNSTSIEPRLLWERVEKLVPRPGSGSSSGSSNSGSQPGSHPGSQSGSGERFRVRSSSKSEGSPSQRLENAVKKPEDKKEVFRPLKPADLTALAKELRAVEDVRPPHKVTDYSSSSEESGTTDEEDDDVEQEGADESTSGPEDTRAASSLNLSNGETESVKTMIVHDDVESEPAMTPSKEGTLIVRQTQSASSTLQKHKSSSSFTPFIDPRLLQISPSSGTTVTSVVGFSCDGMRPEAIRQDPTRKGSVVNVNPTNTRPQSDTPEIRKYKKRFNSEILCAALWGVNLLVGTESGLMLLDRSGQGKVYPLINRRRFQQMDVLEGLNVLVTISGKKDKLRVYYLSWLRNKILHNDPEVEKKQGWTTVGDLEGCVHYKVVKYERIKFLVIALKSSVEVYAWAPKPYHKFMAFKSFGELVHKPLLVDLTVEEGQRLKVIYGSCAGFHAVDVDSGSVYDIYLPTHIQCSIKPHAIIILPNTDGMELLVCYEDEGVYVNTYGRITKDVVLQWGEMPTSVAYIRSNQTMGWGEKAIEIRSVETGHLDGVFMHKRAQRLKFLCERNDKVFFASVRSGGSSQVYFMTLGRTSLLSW
Sequence of Serine/threonine-protein kinase 10 (Homo sapiens) (O94804 whole entry, looked up): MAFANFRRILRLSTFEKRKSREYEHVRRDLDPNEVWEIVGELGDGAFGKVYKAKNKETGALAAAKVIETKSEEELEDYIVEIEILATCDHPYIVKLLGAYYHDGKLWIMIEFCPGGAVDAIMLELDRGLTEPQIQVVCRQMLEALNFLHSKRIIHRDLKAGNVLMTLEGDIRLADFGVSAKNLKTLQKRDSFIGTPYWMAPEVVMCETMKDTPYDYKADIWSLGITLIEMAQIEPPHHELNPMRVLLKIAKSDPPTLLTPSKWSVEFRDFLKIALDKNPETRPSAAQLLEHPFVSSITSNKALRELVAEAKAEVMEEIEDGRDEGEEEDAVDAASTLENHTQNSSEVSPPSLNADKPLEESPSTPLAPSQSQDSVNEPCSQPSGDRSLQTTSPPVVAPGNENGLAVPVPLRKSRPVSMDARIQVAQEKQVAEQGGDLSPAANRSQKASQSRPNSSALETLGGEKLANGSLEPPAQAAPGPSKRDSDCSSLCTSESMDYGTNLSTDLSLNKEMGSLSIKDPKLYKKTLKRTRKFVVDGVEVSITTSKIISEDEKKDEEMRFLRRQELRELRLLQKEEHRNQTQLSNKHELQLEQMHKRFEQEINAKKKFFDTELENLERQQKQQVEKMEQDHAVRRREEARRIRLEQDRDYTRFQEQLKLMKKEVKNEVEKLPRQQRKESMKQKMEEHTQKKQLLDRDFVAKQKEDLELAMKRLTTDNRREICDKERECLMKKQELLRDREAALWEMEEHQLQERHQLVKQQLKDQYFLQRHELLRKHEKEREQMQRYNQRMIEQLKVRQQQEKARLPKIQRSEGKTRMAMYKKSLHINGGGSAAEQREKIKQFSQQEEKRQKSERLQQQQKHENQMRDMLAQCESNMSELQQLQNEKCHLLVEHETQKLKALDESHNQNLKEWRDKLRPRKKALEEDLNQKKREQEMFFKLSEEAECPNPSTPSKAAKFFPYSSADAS
Sequence of Misshapen-like kinase 1 (Homo sapiens) (Q8N4C8 whole entry, looked up): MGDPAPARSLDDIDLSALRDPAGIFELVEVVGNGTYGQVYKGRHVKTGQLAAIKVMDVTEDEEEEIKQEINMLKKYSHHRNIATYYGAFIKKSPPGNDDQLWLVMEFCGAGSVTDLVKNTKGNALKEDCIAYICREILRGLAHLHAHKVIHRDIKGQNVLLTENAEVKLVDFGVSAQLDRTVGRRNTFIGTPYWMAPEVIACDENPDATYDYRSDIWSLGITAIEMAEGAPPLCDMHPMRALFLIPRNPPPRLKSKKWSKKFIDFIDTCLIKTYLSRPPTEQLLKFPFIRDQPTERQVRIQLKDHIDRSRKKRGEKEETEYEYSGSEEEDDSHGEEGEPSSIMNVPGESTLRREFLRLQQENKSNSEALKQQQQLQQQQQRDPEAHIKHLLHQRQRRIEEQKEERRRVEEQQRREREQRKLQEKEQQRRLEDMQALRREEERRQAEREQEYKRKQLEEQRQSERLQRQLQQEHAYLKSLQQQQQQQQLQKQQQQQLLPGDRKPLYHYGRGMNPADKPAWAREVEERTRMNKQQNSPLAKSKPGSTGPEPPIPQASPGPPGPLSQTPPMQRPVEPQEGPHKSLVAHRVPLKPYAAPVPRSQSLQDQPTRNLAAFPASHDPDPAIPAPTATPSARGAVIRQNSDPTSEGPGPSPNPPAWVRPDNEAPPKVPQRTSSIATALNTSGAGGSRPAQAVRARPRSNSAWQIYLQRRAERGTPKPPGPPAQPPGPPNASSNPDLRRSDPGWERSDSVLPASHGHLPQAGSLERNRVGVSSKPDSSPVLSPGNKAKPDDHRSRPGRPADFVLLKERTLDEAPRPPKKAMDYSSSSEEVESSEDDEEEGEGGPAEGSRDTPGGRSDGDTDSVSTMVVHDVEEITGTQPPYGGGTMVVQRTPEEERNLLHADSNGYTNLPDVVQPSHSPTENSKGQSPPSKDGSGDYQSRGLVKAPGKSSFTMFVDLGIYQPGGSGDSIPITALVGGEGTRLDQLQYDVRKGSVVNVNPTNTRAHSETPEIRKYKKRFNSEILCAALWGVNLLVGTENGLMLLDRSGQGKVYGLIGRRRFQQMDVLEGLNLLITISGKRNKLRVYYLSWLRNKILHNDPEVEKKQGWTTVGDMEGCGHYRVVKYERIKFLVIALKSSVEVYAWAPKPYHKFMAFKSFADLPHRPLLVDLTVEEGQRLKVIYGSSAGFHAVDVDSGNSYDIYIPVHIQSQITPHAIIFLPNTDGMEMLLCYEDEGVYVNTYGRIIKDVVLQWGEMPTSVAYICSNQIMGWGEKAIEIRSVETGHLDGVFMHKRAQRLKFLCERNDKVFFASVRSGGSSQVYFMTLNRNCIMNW
Sequence of Aurora kinase B (Homo sapiens) (Q96GD4 whole entry): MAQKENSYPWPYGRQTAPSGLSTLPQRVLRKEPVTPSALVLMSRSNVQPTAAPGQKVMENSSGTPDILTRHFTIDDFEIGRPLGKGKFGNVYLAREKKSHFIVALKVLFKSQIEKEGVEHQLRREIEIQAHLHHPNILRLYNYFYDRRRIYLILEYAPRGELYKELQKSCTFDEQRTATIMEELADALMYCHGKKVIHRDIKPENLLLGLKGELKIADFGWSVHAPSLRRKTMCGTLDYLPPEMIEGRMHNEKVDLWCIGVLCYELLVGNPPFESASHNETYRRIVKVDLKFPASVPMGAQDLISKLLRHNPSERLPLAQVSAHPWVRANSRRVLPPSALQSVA

SMILES | inhibition [1] [%] | inhibition [2] [%] | inhibition [3] [%] | inhibition [4] [%] | inhibition [5] [%] | inhibition [6] [%] | inhibition [7] [%] | inhibition [8] [%] | inhibition [9] [%] | inhibition [10] [%] | inhibition [11] [%] | inhibition [12] [%] | inhibition [13] [%] | inhibition [14] [%] | inhibition [15] [%] | inhibition [16] [%] | inhibition [17] [%] | inhibition [18] [%] | inhibition [19] [%] | inhibition [20] [%]
CS(=O)(=O)CCNCc1nc(-c2ccc3ncnc(Nc4ccc(F)c(Cl)c4)c3c2)cs1 | 9.04 | 3.41 | 6.36 | 2.51 | -0.59 | 5.44 | 27.7 | 1.34 | 2.52 | 3.38 | 4.84 | 1.19 | 2.66 | 2.93 | 3.2 | 4.8 | 6.35 | 5.67 | 4.59 | 2.56
[O-][S+]1CCN(Cc2ccc(-c3ccc4ncnc(Nc5ccc(OCc6ccccc6)c(F)c5)c4c3)o2)CC1 | 5.78 | 1.65 | 4.29 | 0.94 | 7.34 | 2.71 | 6.62 | 0.36 | 1.57 | 3.5 | -0.28 | 2.4 | 3.03 | 4.17 | 1.42 | 2.61 | 2.36 | 2.82 | 3.06 | -0.81
N#Cc1c(NC(=O)c2cccc3ccccc23)sc2c1CCCC2 | 5.29 | 1.03 | 3.57 | 1.03 | 2.63 | 3.84 | 5.96 | 1.92 | 4.41 | 3.89 | 13.8 | 3.76 | 3.46 | 5.15 | 11.1 | 3.4 | 4.3 | 2.39 | 3.8 | -1.1
CCn1c(-c2nonc2N)nc2c(N3CCCC3)nccc21 | 2.53 | -1.12 | 5.43 | 0.17 | -2.42 | -0.24 | 2.42 | 1.22 | 4.2 | 0.97 | 2.78 | -2.28 | -2.11 | 0.71 | 2.4 | -1.49 | -1.2 | -2.05 | 0.3 | 0.47
O=C1NC(=O)C(c2ccc(Cl)cc2)=C1Nc1ccc(Cl)c(C(=O)O)c1 | 4.76 | -0.14 | 2.81 | -1.78 | -3.59 | -1.94 | -1.03 | 0.42 | 2.85 | -1.56 | 0.73 | -2.44 | -3.36 | -0.82 | -0.69 | -1.86 | -3.6 | -2.71 | -2.5 | -0.06
Cc1nn(C)c2cc(N(C)c3ccnc(Nc4cccc(S(N)(=O)=O)c4)n3)ccc12 | 89.8 | 7.86 | 47.5 | 13.3 | 93 | 13.3 | 51.4 | 7.42 | 30.9 | 53.7 | 84.1 | 3.83 | 4.09 | 44.2 | 83.8 | 1.85 | 3.69 | 1.21 | 3.34 | -0.82
COc1cc(C)c(NC(=O)CN(C)C)cc1Nc1nc(Nc2cccc(F)c2C(N)=O)c2cc[nH]c2n1 | 13.5 | -2.09 | 6.07 | -0.55 | 12.3 | 2.47 | 3.17 | 9.71 | 43.9 | 4.26 | 17.8 | 3.12 | 6.41 | 3.15 | 13.8 | 4.73 | 17.7 | 5.85 | 7.94 | 0.41
COc1cc(C=NNc2ncnc3c2cnn3-c2ccccc2)ccc1O | 94 | 11.5 | 56.8 | 9.9 | 88.3 | 5.58 | 26.1 | 4.63 | 19.3 | 28.1 | 70.6 | 1.68 | 1.06 | 24 | 64.7 | 2.58 | 11.5 | 3.41 | 6.24 | 1.85
COc1ccc2cc(-c3c(-c4ccncc4)nc(-c4ccc([S+](C)[O-])cc4)n3C)ccc2c1 (stereo not given) | 9.25 | 4.15 | 11 | 2.18 | 15.4 | 36 | 78.4 | 0.6 | 0.64 | 2.59 | 8.42 | 4.05 | 3.39 | 3.38 | 9.34 | 4.01 | 4.79 | 6.01 | 8.09 | -0.63
CC1=C(C(=O)Nc2ccc3[nH]ncc3c2)C(c2ccc(F)cc2)NC(=O)N1 (stereo not given) | 62.7 | 3.96 | 18.5 | 2.09 | 26.9 | 1.26 | 5.18 | 1.97 | 3.21 | 7.49 | 11.1 | 2.25 | 5.95 | 7.37 | 13 | 1.11 | 5.91 | 1.29 | 6.58 | 0.66
Fc1cccc(COc2ccc(Nc3ncnc4sc(-c5cccs5)cc34)cc2Cl)c1 | 2.05 | 1.14 | 6.42 | 1.7 | 7.89 | 2.84 | 4.63 | -0.64 | 1.65 | 1.29 | 6.34 | 2.3 | 4 | 1.45 | 2.51 | 0.07 | 0.3 | -1.67 | -0.19 | -0.02
CC1=C(C(=O)Nc2ccc3[nH]ncc3c2)C(c2ccc(Cl)c(Cl)c2)CC(=O)N1 (stereo not given) | 70.2 | 1.32 | 19.5 | 3.19 | 28.2 | 3.78 | 5.17 | -1.16 | 1.61 | 2.18 | 3.96 | 4.74 | 30.5 | 1.68 | 1.98 | 1.25 | 4.28 | 1.27 | 2.63 | -1.2
CS(=O)(=O)CCNCc1ccc(-c2ccc3ncnc(Nc4ccc(OCc5cccc(F)c5)c(C(F)(F)F)c4)c3c2)o1 | 2.73 | 2.77 | -1.87 | 0.77 | -1.89 | 3.11 | 7.45 | 1.28 | 2.47 | 3.22 | 8.1 | 5.38 | 4.64 | 4.62 | 7.1 | 3.92 | 5.23 | 3.56 | 4.74 | -1.09

Source: ChEMBL document CHEMBL1961873, “Compounds: GSK PKIS; Assays: Nanosyn kinase panel” (2012)
